# Source: PubChem (National Center for Advancing Translational Sciences (NCATS))
# BLM helicase inh = qHTS Assay for Inhibitors of Bloom's syndrome helicase (BLM); RecQ-like DNA helicase BLM (Homo sapiens), P54132; recombinant BLM DNA unwinding, fluorescence dequenching; Potency, µM (titrated, usually from 56.1 µM), for inactives: at the highest dose activity change, negative = inhibition, most hits filed as inhibitors; hit rate 0.2% among 350,000; AID 2528, 2010;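 note: plate controls were vehicle for no effect and no enzyme for full effect; nearly all actives have a fitted effect of over 35% in size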
# FEN1 inh-1 = qHTS Assay for the Inhibitors of Human Flap endonuclease 1 (FEN1) | Potency, µM (series often up to 114 µM), for the others: top-dose activity change, negative = inhibition, actives largely listed as inhibitors | hit rate 0.35% among 390,000 | Recombinant FEN1 flap cleavage, fluorescence, 15 min | AID 588795, 2011 | P39748; note: % is set by controls: 0 for no effect and ±100 for the full control effect; nearly all actives have a fitted effect of over 65% in size
#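 In this screen, 50 nM flap DNA substrate was added to 10 nM FEN1 pretreated with compound for 15 min at room temperature; cleavage was followed with reads at 0 and 15 min, and Hill fitting gave concentration–response parameters.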
# RECQ1 helicase = qHTS Assay for Inhibitors of RecQ-Like Dna Helicase 1 (RECQ1). RECQ1 DNA unwinding, red fluorescence kinetic read. hit rate 0.54% among 240,000. ATP-dependent DNA helicase Q1 (Homo sapiens), P46063. AID 2549, 2010. Potency, µM (doses to about 57.3 µM), without a hit: at the top dose activity, negative = inhibition, most hits filed as inhibitors;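 note: plate controls were vehicle for no effect and no enzyme for full effect; nearly all actives have a fitted effect of over 30% in size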
#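 50 nM RECQ1T1 preincubated 15 min with compound in Tris pH 8.0 buffer with MgCl2, DTT, Tween-20 and 2.5 ug/ml poly(dI-dC); started with 200 nM TAMRA/BHQ-2 forked duplex and 2 mM ATP. Unwinding read as fluorescence (525/598 nm), two reads 2 h apart.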
# L3MBTL1 inh = qHTS Assay for the Inhibitors of L3MBTL1. Lethal(3)malignant brain tumor-like protein 1 (Homo sapiens), Q9Y468. AID 485360, 2010. AlphaScreen L3MBTL1–H3K9me1 peptide binding. Potency, µM (highest dose often 57.1 µM), without a hit: at the highest dose activity, negative = inhibition, hits mostly inhibitors. hit rate 0.66% among 230,000; note: % is set by controls: 0 for no effect and ±100 for the full control effect; nearly all actives have a fitted effect of over 60% in size
#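 Displacement of a biotinylated histone H3(1-15) peptide monomethylated at Lys9 (75 nM) from L3MBTL1 (50 nM) was measured by AlphaScreen after a 30 min room-temperature compound incubation; cefsulodin titration served as intraplate control.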
# WRN inhibitor = qHTS for Inhibitors of WRN Helicase; Bifunctional 3'-5' exonuclease/ATP-dependent helicase WRN (Homo sapiens), Q14191; WRN helicase unwinding, fluorescent forked duplex, kinetic; Potency, µM (series often up to 114 µM), inactives show top-dose activity change, negative = inhibition, hits mostly inhibitors; hit rate 0.46% among 360,000; AID 651768, 2012; note: % is set by controls: 0 for no effect and ±100 for the full control effect; nearly all actives have a fitted effect of over 55% in size
#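 Kinetic red-fluorescence monitoring (525/598 nm) tracks WRN helicase activity after 100 nM fluorophore-quencher forked duplex and 2 mM ATP are added to 20 nM enzyme pretreated 15 min at room temperature with compound.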
# FEN1 inh-2 = qHTS Assay for the Inhibitors of FEN1: Confirmatory Assay for Cherry-picked Compounds; shares compounds with FEN1 inh-1; FEN1 flap cleavage, TAMRA/BHQ2 fluorogenic DNA substrate; Potency, µM, usual class: inhibitors; hit rate 79% among 880; AID 720498, 2013; note: nearly all actives have a fitted effect of over 60% in size
# An asterisk follows results filed as active; i = inactive; ? = inconclusive; · = not tested or not shown; [ ] = another dose, or the depositor's remark. The list is not random: actives were taken first. Their share in the collection is about 0.99%. Calls come from the whole dose curve; as a rule, active = well fitted curve in the direction sought with a large enough effect; inconclusive = small, poorly fitted or top-dose-only effect, or another doubt; inactive = no such curve, though single readings can be large; an effect the other way counts as inactive or inconclusive. Potency is the fitted concentration of half-maximal effect.
SMILES,BLM helicase inh,FEN1 inh-1,RECQ1 helicase,L3MBTL1 inh,WRN inhibitor,FEN1 inh-2
COc1ccc(-c2c(-c3ccccc3)c(C(=O)C(=O)NCCCN(C)C)n3ccc4cc(OC)c(OC)cc4c23)cc1OC,36.5%,39.8µM*,·,·,-10.2%,33.8*
CC1=C(C(=O)OC(C)C)C(c2ccc(Cl)cc2)n2c(s/c(=C\c3ccc(OCC(=O)O)cc3)c2=O)=N1 (centres undefined),-22.0%,?,·,-6.5%,-10.6%[11.6 µM],67.5*
COCCNC(C(=O)Nc1ccc([N+](=O)[O-])cc1Br)c1ccccc1 (centres undefined),-6.0%,-3.4%,-10.7%,-8.9%,-6.1%,·
Cc1ccccc1-c1nn[nH]n1,-2.1%,5.5%,-6.7%,·,8.3%,·
CSCCC(NC(=O)c1ccccc1Cl)C(=O)N1CC(C)OC(C)C1 (centres undefined),·,-8.0%,·,0.0%,1.6%,·
N#CCC(=O)Nc1ccc(C(=O)OCC(=O)NNC(=O)c2cccs2)cc1,·,-3.1%,·,-0.2%,-26.7%,·
Cc1c(C(=O)Nc2ccc(F)cc2)cn2c(nc3ccccc32)c1C#N,-6.9%,8.8%,-8.1%,·,-1.2%,·
O=C(O)CCNc1cc(N2CCN(C(=O)c3ccco3)CC2)c2noc3c2c1C(=O)c1ccccc1-3,-15.9%,31.6µM*,·,·,17.8µM*,30.1*
COc1ccc2c(C)cc(SCC(=O)Nc3cc(C(N)=O)cc(C(N)=O)c3)nc2c1,-26.7%,?,-23.2%,-4.9%,-6.3%[11.6 µM],?
Cc1oc2cc3oc(=O)c(CCC(=O)NC4CC4)c(C)c3cc2c1C,3.2%,-3.1%,·,-4.0%,-5.0%,·
O=C(O)CSc1cc(NS(=O)(=O)c2cccc([N+](=O)[O-])c2)c2ccccc2c1O,17.8µM*,3.16µM*,-15.1%,?,39.8µM*,75.7*
O=C(COC(=O)c1ccc([N+](=O)[O-])o1)Nc1ncc(Cl)cc1Cl,·,?,·,?,?,10.7*
CN(C)CCNc1ccc(CO)c2oc3ccc(O)cc3c(=O)c12,·,35.5µM*,·,·,7.4%[11.6 µM],30.1*
COc1ccc([N+](=O)[O-])cc1NC(=S)NC(C)=O,-7.3%,0.5%,i,-4.6%,2.7%,·
COc1ccccc1NC(=O)COc1cccc2c1CCNC2=O,·,-6.7%,·,-5.2%,-10.4%,·
CC(NC(=O)COc1ccc([N+](=O)[O-])cc1)c1ccccc1 (centres undefined),-0.8%,14.3%,i,-2.0%,-1.7%,·
CCOc1ccc(S(=O)(=O)Nc2cc(SCC(=O)O)c(O)c3ccccc23)cc1,?,?,·,?,79.4µM*,67.5*
COc1ccc(C)cc1NC(=S)N1CCN(c2ccccn2)CC1,-10.6%,-10.0%,-7.5%,-0.8%,-4.3%,·
CCN(CC)c1ccc(/C=C/c2cccc[n+]2C)c(OC)c1,-0.1%,?,·,-12.8%,79.4µM*,26.9*
Cc1cc(Cl)c2oc(C(=O)NC3CCC(O)CC3)c(C)c2c1 (centres undefined),0.8%,8.1%,·,-0.4%,-12.9%,·
Cc1ccc(N=Nc2ccc(N)cc2C)c(S(N)(=O)=O)c1,-5.5%,-3.8%,i,-7.6%,-5.7%,·
C=Cc1c(C)c2cc3[nH]c(cc4nc(cc5nc(cc1[nH]2)C(C)=C5CCC(=O)O)C(CCC(=O)O)=C4C)c(C)c3C=C,3.5%,35.5µM*,10µM*,42.3%,35.5µM*,33.8*
Cc1cc(/C=C2\Sc3ccccc3N2C)cc(C)[n+]1CC1CCCO1 (centres undefined),51.3%,50.1µM*,?,0.9%,?,33.8*
O=C1C(=O)N(O)C2CCCCC2N1O (centres undefined),-2.0%,17.8µM*,-5.4%,5.5%,11.6%,23.9*
O=C(O)c1ccccc1NS(=O)(=O)c1ccc(N/N=C/c2ccc(O)c(O)c2)c([N+](=O)[O-])c1,·,28.2µM*,·,·,11.2µM*,47.8*
SMILES,BLM helicase inh,FEN1 inh-1,RECQ1 helicase,L3MBTL1 inh,WRN inhibitor,FEN1 inh-2
CC(C)(C)N(Cc1ccccc1)C(=O)COC(=O)c1ccc([N+](=O)[O-])o1,·,?,·,-7.3%,5.7%,21.3*
CN1CCN(c2cccc(Nc3nn4c(=O)c5ccccc5nc4s3)c2)CC1,·,·,·,·,·,42.6*
CC(=O)Cn1c2ccccc2n2nc(CCC(=O)O)c(=O)nc12,-7.0%,0.0%,6.1%,3.2%,-16.2%,·
CCN(CC)CCN(C(=O)c1ccc([N+](=O)[O-])cc1)c1nc2ccc(OC)cc2s1,5.1%,0.0%,i,·,-4.4%,·
Nc1c(Cl)cc(-c2[nH]c3cc(C(=O)NCCO)ccc3c(=O)c2O)cc1Cl,-26.8%,17.8µM*,·,6.0%,-35.0%,30.1*
c1ccc(Nc2ccccc2)cc1,·,-14.2%,-17.0%,6.4%,-6.3%,·
O=c1c(=O)n(O)c2ccccc2n1O,-7.2%,0.794µM*,i,5.0%,3.0%,1.35*
O=C(COC(=O)/C=C/c1ccc(S(=O)(=O)N2CCOCC2)cc1)NCc1ccc(F)cc1,-8.0%,-11.7%,i,-1.3%,-3.4%,·
Cc1cccc(NC(=O)CN2C(=O)S/C(=C\c3ccc(-c4cccc(C(=O)O)c4C)o3)C2=O)c1,?,39.8µM*,-15.1%,·,-10.0%,67.5*
COc1cc(C2c3c([nH]c(=O)[nH]c3=O)Nc3ccc4ccccc4c32)cc(OC)c1OC (centres undefined),25.1µM*,28.2µM*,i,·,20µM*,30.1*
NS(=O)(=O)c1ccc(N/N=C/c2ccc(O)c(O)c2O)c([N+](=O)[O-])c1,15.8µM*,10µM*,3.16µM*,2.82µM*,?,15.1*
CCN(CC)C(=O)CCCSc1nnc(Nc2ccccc2F)s1,-3.2%,13.2%,-3.8%,·,-1.2%,·
CN(C)c1ncc2nc(-c3cccs3)c(=O)n(Cc3cccs3)c2n1,2.0%,·,-16.4%,·,·,·
COc1cc(C2C3C(=O)N(Cc4ccccc4)C(=O)C3ON2c2ccccc2)cc(OC)c1OC (centres undefined),-10.1%,-2.6%,i,-7.7%,-18.4%,·
COc1ccc2c([N+](=O)[O-])c(Cl)[nH]c2c1,-7.4%,17.8µM*,8.3%,-8.9%,-20.1%[11.6 µM],33.8*
Nc1c(C(=O)Nc2ccccc2F)sc2nc(-c3ccco3)ccc12,-9.5%,4.0%,5.3%,7.7%,-24.0%,·
CNC(=O)C[C@@H]1C(=O)N(Cc2ccccc2)CC1(C)C,·,·,·,·,-5.3%,·
COC(=O)c1sc2ccccc2c1NC(=O)c1ccc(S(=O)(=O)N2CCCCC2)cc1,-5.6%,-0.4%,-6.5%,-3.4%,0.1%,·
CC(C)Nc1nc(NC(C)C)nc(C(=O)OCCO)n1,-5.6%,12.9%,-6.1%,·,-1.3%,·
